Test results from PubChem BioAssay AID1159580 (chemical genetic matrix, 2015).
“And” between values parts separate entries of the source, which are not always exact repeats. Identical values can stand only once. Out of some 5,500 compounds screened, about 2,000 (36%) were called active. Roughly 18% stayed inconclusive and do not appear here. No stated cut-off is given here; in the data, active means normalized growth mostly below about 0.91 (no sharp cut-off); inconclusive means no clear call, values can overlap the other calls; inactive means mostly above about 0.92. The list shows a part of the results.

Experiment: chemical genetic growth profiling, strain panel (AID 1159580);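 further: tested at 20 µM; growth read once vehicle control cultures reached saturation at 30 °C; 1 = growth at the plate median or of vehicle wells; lower values mean less growth of the strain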
Details: S. cerevisiae deletion strains, growth OD

Measured: normalized growth

CN(C)CCOC(=O)COc1ccc(Cl)cc1
active: locus YDR137W, strain rgp1, active compounds read low 1.21 [resistant] | locus YDR502C, strain sam2, active compounds read low 1.09 [resistant]
inactive: locus YAL013W, strain DEP1, active compounds read low 1.02 | locus YAL021C, strain ccr4, active compounds read low 0.955 | locus YAL026C, strain drs2, active compounds read low 0.968 | locus YAL030W, strain snc1, active compounds read low 0.973 | locus YAL040C, strain CLN3, active compounds read low 1.06 | locus YBL061C, strain skt5, active compounds read low 0.966 | locus YBR009C, strain hhf1, active compounds read low 0.984 | locus YBR021W, strain FUR4, active compounds read low 0.95 | locus YBR023C, strain chs3, active compounds read low 0.965 | locus YBR171W, strain sec66, active compounds read low 0.969 | locus YBR229C, strain ROT2, active compounds read low 1.01 | locus YBR231C, strain swc5, active compounds read low 0.96 | locus YBR279W, strain paf1, active compounds read low 0.987 | locus YCL011C, strain gbp2, active compounds read low 0.957 | locus YCL016C, strain dcc1, active compounds read low 0.969 | locus YCL029C, strain bik1, active compounds read low 1.04 | locus YCL061C, strain MRC1, active compounds read low 0.969 | locus YCL069W, strain vba3, active compounds read low 0.974 | locus YCR088W, strain abp1, active compounds read low 0.956 | locus YDL005C, strain med2, active compounds read low 0.972 | locus YDL035C, strain GPR1, active compounds read low 1.05 | locus YDL040C, strain nat1, active compounds read low 0.973 | locus YDL074C, strain BRE1, active compounds read low 1.05 | locus YDL101C, strain DUN1, active compounds read low 1.02 | locus YDL134C, strain PPH21, active compounds read low 1.01 | locus YDL185W, strain tfp1, active compounds read low 1.03 | locus YDL192W, strain arf1, active compounds read low 1.04 | locus YDR001C, strain nth1, active compounds read low 0.965 | locus YDR069C, strain doa4, active compounds read low 0.953 | locus YDR101C, strain arx1, active compounds read low 1.03 | locus YDR150W, strain NUM1, active compounds read low 1.03 | locus YDR159W, strain sac3, active compounds read low 0.944 | locus YDR162C, strain NBP2, active compounds read low 1.03 | locus YDR195W, strain ref2 1.02 | locus YDR297W, strain sur2, active compounds read low 0.963 | locus YDR318W, strain mcm21, active compounds read low 1.06 | locus YDR334W, strain swr1, active compounds read low 0.933 | locus YDR335W, strain msn5, active compounds read low 0.969 | locus YDR388W, active compounds read low 1.03 | locus YDR392W, strain spt3, active compounds read low 0.974 | locus YEL003W, strain gim4, active compounds read low 0.957 | locus YEL037C, strain rad23, active compounds read low 0.969 | locus YEL061C, strain CIN8 (second series), active compounds read low 0.972 | locus YEL061C, strain CIN8, active compounds read low 1.02 | locus YER002W, strain NOP16, active compounds read low 0.971 | locus YER015W, strain faa2, active compounds read low 0.972 | locus YER016W, strain bim1, active compounds read low 0.968 | locus YER110C, active compounds read low 1.05 | locus YER111C, strain swi4, active compounds read low 0.98 | locus YER155C, strain BEM2 (second series), active compounds read low 0.962 | locus YER155C, strain BEM2, active compounds read low 1.01 | locus YER167W, strain BCK2, active compounds read low 1.01 | locus YFR010W, strain ubp6, active compounds read low 0.965 | locus YGL078C, strain dbp3, active compounds read low 1.04 | locus YGL086W, strain mad1, active compounds read low 1.06 | locus YGL167C, strain pmr1, active compounds read low 0.968 | locus YGL173C, strain kem1, active compounds read low 0.975 | locus YGL227W, strain vid30, active compounds read low 0.965 | locus YGL240W, strain doc1, active compounds read low 0.967 | locus YGL248W, strain PDE1, active compounds read low 1.01 | locus YGL253W, strain hxk2, active compounds read low 0.968 | locus YGR078C, strain PAC10, active compounds read low 1.05 | locus YGR135W, strain pre9, active compounds read low 1.03 | locus YGR229C, strain SMI1, active compounds read low 1.06 | locus YGR252W, strain gcn5, active compounds read low 1.01 | locus YHR013C, strain ard1, active compounds read low 0.983 | locus YHR027C, strain rpn1, active compounds read low 0.96 | locus YHR030C, strain SLT2, active compounds read low 1.02 and 1.08 | locus YHR079C, strain IRE1 (second series), active compounds read low 1.03 | locus YHR079C, strain IRE1, active compounds read low 1.11 | locus YHR094C, strain hxt1, active compounds read low 1.02 | locus YHR129C, strain ARP1, active compounds read low 1.02 | locus YHR142W, strain chs7, active compounds read low 0.962 | locus YHR200W, strain rpn10, active compounds read low 1.06 | locus YIL066C, strain RNR3, active compounds read low 1.04 | locus YIL073C, strain SPO22, active compounds read low 1.08 | locus YIL125W, strain kgd1, active compounds read low 1.01 | locus YIR030C, strain dcg1, active compounds read low 1.03 | locus YJL092W, strain hpr5, active compounds read low 0.943 | locus YJL095W, strain BCK1 (second series), active compounds read low 0.965 | locus YJL095W, strain BCK1, active compounds read low 1.05 and 1.09 | locus YJL115W, strain asf1, active compounds read low 0.947 | locus YJL129C, strain trk1, active compounds read low 1 | locus YJL134W, strain LCB3, active compounds read low 1.01 | locus YJL154C, strain vps35, active compounds read low 0.971 | locus YJL164C, strain tpk1, active compounds read low 0.97 | locus YJL166W, strain qcr8, active compounds read low 0.981 | locus YJL168C, strain set2, active compounds read low 1.02 | locus YJL187C, strain SWE1 (second series), active compounds read low 1.04 | locus YJL187C, strain SWE1, active compounds read low 0.981 | locus YJR043C, strain POL32, active compounds read low 1.09 | locus YJR066W, strain TOR1, active compounds read low 0.974 | locus YJR075W, strain HOC1, active compounds read low 0.98
